Only some compounds are listed: those with a hit (about 2.5% of all), similar ones and a draw of the others.
ULK1 inh – ULK1 kinase inhibitors, primary screen, biochemical, AlphaScreen; AID 1259251, 2017; inhibition, % at 5.96 µM; AlphaScreen Atg13 phosphorylation by ULK1, luminescence; hit rate 1.9% among 30,000; Serine/threonine-protein kinase ULK1 (Homo sapiens), O75385; in the data active = inhibition above about 43%;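 note: 0% = median of compound wells and 100% = no enzyme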
ASK1 inh – ASK1 kinase inhibitors, primary screen, biochemical, AlphaScreen; Mitogen-activated protein kinase kinase kinase 5 (Homo sapiens), Q99683; AlphaScreen MKK6 phosphorylation by ASK1, luminescence; inhibition, % at 7.44 µM; hit rate 0.99% among 22,000; in the data active = inhibition above about 35%;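 note: 0% = median of compound wells and 100% = no enzyme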
An asterisk follows results filed as active; x = no result shown.

SMILES	ULK1 inh	ASK1 inh
NC(=O)c1cnn(-c2ccnc(Nc3ccc(N4CCOCC4)cc3)c2)c1	30	2
CN(C)c1cccc(Nc2nc(NCCO)c3ncn(Cc4ccc(C(F)(F)F)cc4)c3n2)c1	54*	7
CC(=O)Nc1ccc(Nc2nc(NCCN3CCOCC3)ncc2C)cc1	9	-20
COc1ccc(-c2nc(Nc3cc(OC)c(OC)c(OC)c3)c3ncn(C(C)C)c3n2)cn1	-6	13
CC(C)CN1C(=O)C(C)(C)COc2ccc(NC(=O)C(C)C)cc21	1	x
CN(C)c1cccc(Nc2ccc(-n3cc(CC(=O)NCc4cccnc4)c4ccccc43)nn2)c1	34	20
Cc1ncn(-c2ccc(Nc3ncc4cccc(-c5ccncc5F)c4n3)cc2)n1	51*	33
N#Cc1cc(-c2ccnc(Nc3ccc(-n4cnc(N5CCOCC5)n4)cc3)n2)ccc1N1CCC(O)CC1	49*	-15
N[C@@H](Cc1ccc(O)c(O)c1)C(=O)O	32	x
Cc1ccc(NC(=O)COc2cccc3c2OC(C)(C)C3)c(C)c1	2	x
CC(C)n1cnc2c(NC3CCN(Cc4ccccc4)CC3)nc(-c3ccc(C(=O)N4CCN(C)CC4)cc3)nc21	-1	-18
Cc1cnc(Nc2nccc3ccccc23)nc1Nc1ccc(N2CCOCC2)cc1	46*	13
COc1cccc(OCc2nc3ccc(-c4ccnc(N)n4)cc3[nH]2)c1	62*	10
C=C(NC(=O)C(=C)NC(=O)c1csc(C2=NC3c4csc(n4)C4NC(=O)c5csc(n5)C(C(C)(O)C(C)O)NC(=O)C5CSC(=N5)C(=CC)NC(=O)C(C(C)O)NC(=O)c5csc(n5)C3(CC2)NC(=O)C(C)NC(=O)C(=C)NC(=O)C(C)NC(=O)C(C(C)CC)NC2C=Cc3c(C(C)O)cc(nc3C2O)C(=O)OC4C)n1)C(N)=O (centres undefined)	43*	x
CC(C)n1cnc2c(Nc3ccc(N4CCOCC4)cc3)nc(Nc3ccc(N4CCOCC4)cc3)nc21	32	21
CNC(=O)c1ccccc1Nc1cc(NC(=O)Cc2ccc(F)cc2)ncc1C(F)(F)F	57*	-12
COc1cc(Nc2nc(NC3CCN(Cc4ccccc4)CC3)c3[nH]cnc3n2)cc(OC)c1OC	6	18
CCCNc1nc(-c2ccc(C(=O)N3CCN(C)CC3)cc2)nc2c1ncn2C1CCCCC1	5	-4
COc1ccc(-c2ccc(Nc3nccc(-c4cc(C#N)cc(N5CCOCC5)c4)n3)cc2)cn1	-4	-2
Cc1ncc(CSSCc2cnc(C)c(O)c2CO)c(CO)c1O	47*	x
Cc1ncn(-c2ccc(Nc3nccc(-c4ccc(N5CCCC(O)C5)c(C#N)c4)n3)cc2)n1 (centres undefined)	80*	-7
Cn1nccc1Nc1ccc(-n2cc(CC(=O)NC3CCN(Cc4ccccc4)CC3)c3ccccc32)nn1	20	13
CCCCCCCCCCCCCCCC[N+](C)(C)Cc1ccccc1	48*	x
Fc1cc(-c2ccnc(Nc3ccc(-n4cnc(N5CCOCC5)n4)cc3)n2)cc(N2CCOCC2)c1	5	24
CC(C)N(CCNC(=O)c1csc(-c2ccc(C(=O)N3CCN(C)CC3)cc2)n1)C(C)C	6	-3
SMILES	ULK1 inh	ASK1 inh
CNC(=O)c1ccccc1Nc1cc(NC(=O)Cc2cccc(OC)c2)ncc1C(F)(F)F	55*	2
COc1cccc(CNC(=O)c2c(C)nc3ccc(-c4ccc5nc(C)c(C(=O)NCc6cccc(OC)c6)n5c4)cn23)c1	8	42*
O=C(NCCCN1CCCC1=O)c1ccc2nc(-c3ccc(C(=O)NC4CC4)cc3)sc2c1	11	-17
O=c1ccc(-c2ccc3cnc(Nc4ccc(-n5cnc(N6CCOCC6)n5)cc4)nc3c2)c[nH]1	34	-13
CC(C)n1cnc2c(Nc3ccc(N4CCOCC4)cc3)nc(Nc3ccccn3)nc21	69*	22
CC(C)N(CCNc1nc(N2CCC(N3CCOCC3)CC2)nc2nc[nH]c12)C(C)C	-3	2
COc1cc(OC)nc(Oc2ccccc2/C=N/NC(N)=S)n1	2	x
NC(=O)c1ccccc1Nc1cc(NC(=O)Cc2ccc(F)cc2)ncc1F	-4	-17
Cc1cc(Nc2nccc(-c3cc(C#N)cc(N4CCOCC4)c3)n2)ccc1N1CCOCC1	14	18
O=S(c1cc(Cl)cc(Cl)c1O)c1cc(Cl)cc(Cl)c1O	6	x
O=C(Nc1ccc2[nH]ncc2c1)C1COc2ccccc2O1 (centres undefined)	10	-16
NC(=O)c1cc(N2CCC(N3CCOCC3)CC2)nc2ccccc12	-10	-3
Cn1cc(-c2ccc3cnc(Nc4cncnc4)c(Cl)c3c2)cn1	-39	-70
CCCNc1nc(N(CC)CC)nc(N2CCC(N3CCOCC3)CC2)n1	0	-11
CC(C)n1cnc2c(NCc3ccccc3)nc(Nc3ccc(N4CCOCC4)cc3)nc21	-5	35
Cn1cnnc1-c1ccc(Nc2nccc(-c3ccc(NS(C)(=O)=O)cc3)n2)cc1	-14	1
CCNc1nc(Nc2ccc3c(c2)OCO3)c2cc(OC)c(OC)cc2n1	-1	13
c1ccc(Nc2nc(N3CCN(Cc4ccc5c(c4)OCO5)CC3)nc3c2ncn3-c2ccsc2)cc1	36	25
c1cc(Nc2ccc3nc[nH]c3c2)cc(Nc2ccc(N3CCOCC3)cc2)n1	3	11
Nc1c(N=Nc2ccc(-c3ccc(N=Nc4cc(S(=O)(=O)O)c5ccccc5c4N)cc3)cc2)cc(S(=O)(=O)O)c2ccccc12	56*	x
NC(=O)c1ccccc1Nc1nc(Nc2ccc(Cl)cc2)ncc1Cl	20	-39
